LAP4-GFP MLPCN: alters LAP4-GFP fluorescence in TOR pathway yeast screen. 320,000 compounds, 0.34% hits. S. cerevisiae LAP4-GFP multiplex, flow cytometry GFP, 3 h; median GFP as percent of DMSO wells. GFP response vs DMSO, % at 10 µM;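 active = GFP response vs DMSO above a set limit, about the screen mean plus 3 SD, cut at about 150% in these data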
MEP2-GFP yeast: alters MEP2-GFP fluorescence in TOR pathway yeast screen | GFP response vs DMSO, % at 10 µM | S. cerevisiae MEP2-GFP strain, flow cytometry GFP, 3 h; 100% = DMSO control level | AID 2016 | 330,000 compounds, 0.51% hits;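 active = GFP response versus DMSO above a set limit, roughly screen mean plus 3 SD, cut at about 180% in these data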;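 also: median GFP fluorescence of the barcode-gated MEP2-GFP cells per well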
RPL19A-GFP yeast: modulators of TOR pathway RPL19A-GFP in S. cerevisiae; S. cerevisiae RPL19A-GFP strain, flow cytometry, 3 h; hits give low values; percent response vs DMSO, % at 10 µM; 330,000 compounds, 0.3% hits; AID 2025;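 active = percent response vs DMSO below 50%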;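 also: median channel GFP fluorescence of the barcoded RPL19A-GFP strain; ratio of sample median GFP to plate DMSO average so 100% = DMSO; lower means less RPL19A-GFP as with rapamycin TOR inhibition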
CIT2-GFP yeast: alters CIT2-GFP fluorescence in TOR pathway yeast screen; GFP response vs DMSO, % at 10 µM; AID 2029; S. cerevisiae CIT2-GFP strain, flow cytometry, 3 h; 100 means same as DMSO wells; 320,000 compounds, 0.065% hits;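 active = GFP response relative to DMSO above a set limit, near the screen mean plus 3 SD, cut at about 150% in these data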;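 also: ratio of well median GFP fluorescence to mean of DMSO wells on the plate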
VLA-4 inh: inhibition in a human VLA-4 binding assay | VLA-4 expressing cells, ligand binding flow cytometry | 330,000 compounds, 0.2% hits | inhibition, % (about 7 µM as worked out from the volumes in the protocol) | P13612 | AID 2557; in the data active = inhibition above about 50%
Target sequence (P13612 whole entry, looked up): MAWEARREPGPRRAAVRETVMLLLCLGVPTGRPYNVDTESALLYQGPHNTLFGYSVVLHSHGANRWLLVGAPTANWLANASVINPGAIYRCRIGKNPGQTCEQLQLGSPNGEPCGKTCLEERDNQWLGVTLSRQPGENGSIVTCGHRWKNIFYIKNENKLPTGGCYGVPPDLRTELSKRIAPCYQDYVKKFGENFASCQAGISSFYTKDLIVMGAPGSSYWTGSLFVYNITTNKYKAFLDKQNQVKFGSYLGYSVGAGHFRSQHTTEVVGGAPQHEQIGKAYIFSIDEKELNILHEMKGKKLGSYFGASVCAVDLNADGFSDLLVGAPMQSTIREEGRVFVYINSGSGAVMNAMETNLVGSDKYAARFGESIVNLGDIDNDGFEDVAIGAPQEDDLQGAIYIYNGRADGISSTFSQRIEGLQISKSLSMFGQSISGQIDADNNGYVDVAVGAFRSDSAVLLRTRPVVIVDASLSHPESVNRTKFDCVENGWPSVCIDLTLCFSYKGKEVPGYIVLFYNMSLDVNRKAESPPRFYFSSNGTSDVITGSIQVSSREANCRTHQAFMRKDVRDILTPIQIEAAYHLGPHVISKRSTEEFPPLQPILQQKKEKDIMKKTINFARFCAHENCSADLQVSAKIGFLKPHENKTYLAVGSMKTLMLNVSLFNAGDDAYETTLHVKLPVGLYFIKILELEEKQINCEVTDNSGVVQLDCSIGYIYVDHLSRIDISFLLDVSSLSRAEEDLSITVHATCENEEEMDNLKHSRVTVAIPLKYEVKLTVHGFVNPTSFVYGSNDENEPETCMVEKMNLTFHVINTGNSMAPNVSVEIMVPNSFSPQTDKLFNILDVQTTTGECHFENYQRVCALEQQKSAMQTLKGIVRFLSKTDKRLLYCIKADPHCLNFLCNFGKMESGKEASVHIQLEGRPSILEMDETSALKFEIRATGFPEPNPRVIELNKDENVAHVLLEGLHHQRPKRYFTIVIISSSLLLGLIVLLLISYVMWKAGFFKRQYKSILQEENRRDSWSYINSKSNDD
AGP1-GFP MLPCN: yeast TOR pathway AGP1-GFP modulation. S. cerevisiae AGP1-GFP multiplex flow cytometry, 3 h; GFP as percent of DMSO wells. GFP response vs DMSO, % at 10 µM. 320,000 compounds, 0.02% hits;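 active = GFP response relative to DMSO above a set limit, near screen average plus 3 SD, cut at about 150% in these data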;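 also: median GFP channel fluorescence of the gated AGP1 strain per well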
VLA-4 mod pick: human VLA-4 allosteric modulation in cherry picked compounds | inhibition, % at 6.7 µM | 1,300 compounds, 2% hits | shares compounds with VLA-4 inh | U937 cells, HUTS-21 LIBS mAb binding, flow cytometry; LDV ligand present at threefold Kd | AID 2813; in the data active = inhibition above about 40%;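 also: 0% = ligand without compound and 100% = no ligand background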
Starred values were filed as active, the others as inactive; ? = inconclusive; nt = no result given. Sampled rows, rich in hits. Any-hit rate of the full collection: about 1.1%.

SMILES | LAP4-GFP MLPCN | MEP2-GFP yeast | RPL19A-GFP yeast | CIT2-GFP yeast | VLA-4 inh | AGP1-GFP MLPCN | VLA-4 mod pick
CC(NS(=O)(=O)OCC(Cl)(Cl)Cl)c1ccc(Br)cc1 (configuration not stated) | 109 | 101 | 123 | 95 | -4 | 108 | nt
CCO[C@H]1OC(C(=O)Nc2ccccc2)=C[C@@H](C)[C@@H]1CCCO | 130 | 97 | 97 | 71 | 91* | 78 | -6
COc1ccc(C)cc1S(=O)(=O)Nc1cccc(C)c1 | 98 | 97 | 95 | 97 | -3 | 97 | 3
CSc1ccccc1NC(=O)Nc1ccccc1 | 91 | 99 | 96 | 102 | 0 | 93 | nt
CCOC(=O)c1c(-c2ccccc2)csc1NC(=O)CCN1C(=O)c2ccccc2C1=O | nt | nt | nt | nt | 43 | nt | 9
O=[N+]([O-])c1cc2c(cc1C=Nc1ccccc1)OCO2 | 108 | 99 | 102 | 91 | 50* | 99 | -2
CCCc1nc2cc(CC(=O)OC)ccc2o1 | 104 | 102 | 97 | 92 | 72* | 101 | 2
O=C(CSc1ccc(-c2cccnc2)nn1)Nc1ccc(F)cc1F | 109 | 113 | 109 | 103 | -1 | 105 | nt
CCc1cccc(C)c1NC(=O)CN(C)S(=O)(=O)c1ccc(-c2ccc(=O)[nH]n2)s1 | 100 | 138 | 101 | 104 | 7 | 99 | nt
COc1ccc(CC(=O)NCCN2CCOCC2)cc1 | 104 | 107 | 99 | 96 | 6 | 98 | nt
O=C(OCC(=O)N1CCCc2ccccc21)c1ccccc1NCCO | 99 | 102 | 90 | 84 | -2 | 91 | nt
COCCNC(=O)CSc1ccccc1C(=O)NC1CCCc2ccccc21 (configuration not stated) | 122 | 109 | 103 | 101 | 15 | 106 | nt
CN(CC(=O)Nc1ccc(Cl)cc1)C(=O)CCc1nc2sc3c(c2c(=O)[nH]1)CCCC3 | 92 | 93 | 92 | 96 | 1 | 95 | nt
CC(C)Cn1c(=O)c(C(=O)Nc2cnccn2)c(O)c2ccccc21 | 90 | 91 | 89 | 89 | 19 | 92 | nt
COc1ccc(/C(C)=N/NC(=O)c2ccc(N(C)C)cc2)cc1 | 102 | 109 | 105 | 112 | 2 | 110 | nt
O=C(c1cc(-c2ccncc2)nc2ccccc12)N1CCN(c2ncccn2)CC1 | 87 | 98 | 97 | 100 | -9 | 94 | 0
C=CCOc1ccc(/C=N/NC(=O)CC(=O)NC2CCCCC2)cc1 | 105 | 105 | 99 | 98 | 11 | 101 | nt
CC(=O)Nc1ccc(NC(=O)CSc2nc(N)c(NC(=O)c3ccco3)c(=O)[nH]2)cc1 | 89 | 99 | 100 | 94 | 9 | 93 | nt
NNC(=O)c1ccc(NS(=O)(=O)c2ccc(Br)cc2)cc1 | 96 | 106 | 98 | 97 | 0 | 92 | nt
CC(C)(C)NC(=O)Cn1c(=O)oc2ccc(Cl)cc21 | 105 | 99 | 101 | 97 | 55* | 95 | -1
O=C(Nc1ccncc1)c1cccc(S(=O)(=O)N2CCCC2)c1 | 98 | 110 | 104 | nt | -16 | 103 | nt
Cc1ccc(Cn2c(=N)c(C#N)cc3c(=O)n4cccc(C)c4nc32)cc1 | 95 | 104 | 94 | 92 | 5 | 100 | nt
CCOC(=O)C1CCCN(S(=O)(=O)c2cc3[nH]c(=O)c(=O)[nH]c3cc2C)C1 (configuration not stated) | 103 | 109 | 95 | 101 | 50* | 101 | -7
Cc1ccc2oc(-c3ccccc3)nc2c1 | 105 | 109 | 102 | 111 | 94* | 108 | 5
Cn1cccc1C(=O)NC(=O)COC(=O)c1ccccc1O | 104 | 96 | 97 | 93 | 55* | 98 | 3
SMILES | LAP4-GFP MLPCN | MEP2-GFP yeast | RPL19A-GFP yeast | CIT2-GFP yeast | VLA-4 inh | AGP1-GFP MLPCN | VLA-4 mod pick
COC(=O)c1cc(-c2ccc(C)o2)nc2ccccc12 | 111 | 95 | 101 | 94 | 41 | 82 | -27
Oc1ccc(NC(=S)Nc2ccccc2)cc1 | 100 | 110 | 106 | 105 | 12 | 99 | 14
CC(=O)N[C@@H](C)C(=O)N1CCN(S(=O)(=O)c2ccc(Cl)cc2)CC1 | 97 | 102 | 99 | 98 | 7 | 103 | nt
CCOc1ccc(Oc2c(/C=N/NC(=O)COc3ccccc3OC)c(C)nn2-c2ccccc2)cc1 | 81 | 99 | 96 | 91 | 46 | 86 | 3
Cc1ccc(/C=C/C(=O)Nc2ccc(S(=O)(=O)Nc3onc(C)c3C)cc2)cc1 | 94 | 93 | 93 | 105 | 3 | 88 | nt
CCCCn1cc(C(C)(C)C)c(C#N)c1NC(C)=O | 99 | 113 | 102 | 100 | 50* | 101 | 0
CCCCn1c(N)c(N(CC(C)C)C(=O)CCCn2c(=O)oc3ccccc32)c(=O)[nH]c1=O | 101 | 103 | 98 | 100 | -1 | 103 | nt
COc1cc(OC)c(C(=O)OC(C)C(=O)Nc2cccc(C(F)(F)F)c2)cc1OC (configuration not stated) | 98 | 103 | 101 | 106 | -15 | 102 | 10
COCCCNC(=O)c1nc2ccccc2c(=O)n1NC(=O)Nc1c(Cl)cccc1Cl | 98 | 101 | 103 | 103 | -5 | 107 | nt
COc1ccc(NC(=O)Nc2ccc3c(c2)C(=O)N([C@H](C)CO)C[C@H](C)[C@@H](CN(C)C(=O)NC2CCCCC2)O3)cc1 | 97 | 103 | 105 | 102 | 50* | 104 | 6
O=C(/C=C/c1ccccc1[N+](=O)[O-])NCCCn1ccnc1 | 102 | 103 | 102 | 100 | 62* | 100 | -5
N#Cc1cc2cc3c(cc2nc1SCC(=O)N1CCOCC1)OCO3 | 91 | 107 | 106 | 100 | -7 | 101 | nt
O=C(Nc1ccc(F)cc1)c1ccc2c(=O)n(CC3CCCO3)c(=S)[nH]c2c1 (configuration not stated) | 93 | 105 | 107 | 103 | 2 | 100 | nt
Cc1ccc(CSCC(=O)Nc2ccc(N3CCOCC3)cc2N2CCOCC2)cc1 | 107 | 100 | 99 | 86 | -6 | 97 | nt
CCN(CC)S(=O)(=O)c1ccc(NC(=O)Cn2c(=O)oc3ccccc32)cc1 | 88 | 99 | 102 | nt | 7 | 103 | 4
O=C(C(=O)N1CCN(c2ccc(F)cc2)CC1)c1cn(CC(=O)N2CCOCC2)c2ccccc12 | ? | ? | ? | ? | 5 | ? | nt
CC1CC2C3CCC4=CC(=O)C=CC4(C)[C@@]3(Cl)C(O)CC2(C)C1(O)C(=O)CO (some centres not stated) | 104 | 94 | 102 | 103 | 19 | 96 | 3

Screening data from PubChem.
